We go through 7 compounds from PubChem BioAssay (NCATS).

In test [1] the target is Mitogen-activated protein kinase 10 (Mus musculus) (UniProt Q61831). As to the kind of experiment: JNK3 AlphaScreen Assay (AID 530; active = well fitted curve in either direction with a large enough effect, not every such curve was filed as active;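 also: kinase came from lysate of stimulated human HepG2 cells; signal reports phosphorylation of biotinylated GST-cJun 1-79 at Ser73 with 10 µM ATP; % is scaled to controls: 0 for no effect and ±100 for the full control effect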). In a few lines:
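Kinase buffer: 20 mM Tris-HCl pH 7.6, 10 mM MgCl2, 1 mM DTT, 0.1 mM Na3VO4, 0.01% Tween-20; ATP 10 uM. Substrate biotin-GST-cJun(1-79), enzyme from activated HepG2 lysates. Detection by Ser73 phospho-antibody AlphaScreen.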
For orientation: Bead proximity is the source of the signal in Alpha formats.

Test [2] in a line: Cell Viability - N2a (AID 540).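 Also: cells exposed to compound for 40 h at 37 °C; plate controls were DMSO alone for no effect and tamoxifen control for full effect; nearly all actives have a fitted effect of over 45% in size.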 The note with it: N2a mouse neuroblastoma cell viability; activity change, negative = cytotoxicity: at 92.2 µM (top of the series). The gist of the method:
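N2a mouse neuroblastoma, 1500 cells/well, 5 hr settle; compound 40 hr, 37 °C; CellTiter-Glo 20 min RT; luminescence; Hill-fit AC50.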

Test [3] in a line: Cell Viability - HUV-EC-C (AID 542).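 Also: cells exposed to compound for 40 hours; % is scaled to controls: 0 for no effect and ±100 for the full control effect; nearly all actives have a fitted effect of over 35% in size.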 In a few lines: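 Luminescent ATP read-out (CellTiter-Glo, 20 min room temperature) after 40 hr compound treatment of HUV-EC-C cells at 37 °C. Concentration-response data fitted with the standard Hill equation to give AC50; tamoxifen and doxorubicin served as positive controls.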
The nature of test [4]: Cell Viability - Renal Proximal Tubule (AID 545).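 Also: cells exposed to compound for 40 hours; 0% = DMSO only and -100% = 100 µM tamoxifen; nearly all actives have a fitted effect of over 40% in size.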 The gist of the method:
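Primary rat renal proximal tubule cells (1000/well) were treated with compounds for 40 hr at 37 °C in complete medium. Intracellular ATP was measured by CellTiter-Glo luminescence, and AC50 values came from Hill-equation fits of concentration-response data.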

Test [5] is described as follows: Cell Viability - Mesenchymal (AID 546).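 Also: cells exposed to compound for 40 hours before reading; 0% = DMSO only and -100% = 100 µM tamoxifen.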 In a few lines: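 CellTiter-Glo luminescence (intracellular ATP, 20 min room temperature) after 40 hr compound exposure at 37 °C of 1000 glomerulus-derived human kidney mesenchymal cells/well; AC50 values obtained by fitting qHTS concentration-response data to the Hill equation.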
Test [6] can be described thus: Cellular Toxicity (caspase-3) Mesangial (AID 660).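 Also: combined caspase 3 and 7 activity read by Caspase-Glo luminescence; cells exposed to compound for 16 h before the caspase read.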 In a few lines: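 Luminescent Caspase-Glo 3/7 readout (aminoluciferin substrate cleavage, 20 min RT) after 16 h compound exposure at 37 °C of normal human mesangial cells. Signal increase normalized between DMSO basal and 100 uM tamoxifen; Hill-equation AC50.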
Test [7] is described as follows: Cellular Toxicity (caspase-3) Renal Proximal Tubule (AID 667).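 Also: cells exposed to compound for 16 hours at 37 °C before detection; 0% = DMSO basal and 100% = 10 µM staurosporine.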 In a few lines:
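Primary rat proximal tubule cells, 1000/well, 5 h plating at 37 °C, then compound 16 h at 37 °C. Caspase-Glo 3/7 reagent, 1 h RT, luminescence. Normalized to DMSO (basal) and 10 uM staurosporine (100%); Hill-fit AC50.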

Test [8] deals with Cytochrome P450 3A4 (Homo sapiens) (UniProt P08684). In words: qHTS Assay for Inhibitors and Substrates of Cytochrome P450 3A4 (AID 884). Also: % is scaled to controls: 0 for no effect and ±100 for the full control effect; nearly all actives have a fitted effect of over 50% in size. In a few lines: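 Luminescent readout of luciferin produced by CYP3A4 (20 nM) dealkylation of Luciferin-PPXE, 25 uM (its KM). NADPH-driven reaction ran 60 min at RT after 10 min compound preincubation; data scaled to 57 uM ketoconazole as 100% inhibition.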
Chain of Cytochrome P450 3A4 (Homo sapiens) (P08684 whole entry, looked up): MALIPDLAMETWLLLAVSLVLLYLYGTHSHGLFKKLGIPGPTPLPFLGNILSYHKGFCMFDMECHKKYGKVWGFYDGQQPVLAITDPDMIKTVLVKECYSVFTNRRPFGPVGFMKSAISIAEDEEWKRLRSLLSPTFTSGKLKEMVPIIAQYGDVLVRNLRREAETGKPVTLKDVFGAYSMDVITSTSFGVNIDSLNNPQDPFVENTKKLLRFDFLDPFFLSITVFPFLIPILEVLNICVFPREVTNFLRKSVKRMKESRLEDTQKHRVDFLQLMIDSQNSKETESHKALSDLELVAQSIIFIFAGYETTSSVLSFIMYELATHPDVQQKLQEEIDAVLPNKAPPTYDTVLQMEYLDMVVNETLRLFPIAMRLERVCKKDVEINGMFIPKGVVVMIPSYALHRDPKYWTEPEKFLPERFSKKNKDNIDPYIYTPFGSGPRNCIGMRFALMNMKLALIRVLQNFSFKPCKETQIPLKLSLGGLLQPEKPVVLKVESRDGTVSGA
(In general: Quantitative high-throughput screening tests each substance at several concentrations.)

Test [9] can be described thus: MultiTox-Fluor Cytotoxicity Assay - LYMP1-001 - Live Cells (AID 947).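 Also: 0% = DMSO only and full inhibition = tetraoctylammonium bromide control.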
Test [10] is described as follows: Cell Viability - LYMP2-005 (AID 967).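 Also: plate controls were DMSO only for no effect and 92 µM tetraoctylammonium bromide control for full effect.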 In a few lines: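 CellTiter-Glo luminescence (cellular ATP) read-out; LYMP2-005 lymphoblastoid cells, 2500/well, 5 h pre-incubation, then 24 h compound exposure at 37 C in complete medium. Tetraoctylammonium bromide positive control; AC50 by standard Hill fit.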
A short description of test [11]: Cell Viability - LYMP2-010 (AID 981).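 Also: cells exposed to compound for 24 hours at 37 °C; % is scaled to controls: 0 for no effect and ±100 for the full control effect; nearly all actives have a fitted effect of over 55% in size.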 In a few lines:
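qHTS cytotoxicity, 1536-well: 2500 cells/well, 5 hr settle, 24 hr compound at 37 C, CellTiter-Glo 30 min RT, luminescence read. Decrease in ATP = toxicity; AC50 via standard Hill equation. Positive control tetraoctylammonium bromide.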

A short description of test [12]: Cell Viability - LYMP2-016 (AID 984).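 Also: cells exposed to compound for 24 hours at 37 °C; % is scaled to controls: 0 for no effect and ±100 for the full control effect; nearly all actives have a fitted effect of over 55% in size.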 In a few lines:
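Human lymphoblastoid cells (LYMP2-016), 2500/well in complete medium, preincubated 5 hr at 37 C, then compound-treated 24 hr at 37 C. Intracellular ATP read by CellTiter-Glo luminescence after 30 min at room temperature; AC50 from Hill-equation concentration-response fits.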

Test [13] is described as follows: Cell Viability - LYMP2-024 (AID 988).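 Also: plate controls were DMSO only for no effect and 92 µM tetraoctylammonium bromide for full effect; nearly all actives have a fitted effect of over 60% in size.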 The gist of the method:
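ATP-based luminescence (CellTiter-Glo, 30 min RT) after 24 h compound exposure at 37 C of 2500 lymphoblastoid cells/well; decrease in ATP taken as cytotoxicity. qHTS concentration-response fitted to standard Hill equation for AC50.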

For test [14], the target named is Vitamin D3 receptor (Homo sapiens) (UniProt P11473). As to the kind of experiment: qHTS assay for small molecule antagonists of vitamin D receptor signaling (AID 588541; calls by dose curve;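 also: receptor activated by calcitriol during compound treatment; % is scaled to controls: 0 for no effect and ±100 for the full control effect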). The gist of the method:
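Antagonist-mode beta-lactamase reporter assay: HEK293T VDR-UAS-bla cells were exposed to titrated compound alongside 1-alpha,25-dihydroxyvitamin D3 at 3 nM final for 16 h. Values were normalized to the 50 nM agonist control and DMSO basal, with IC50 and efficacy from Hill equation fits.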

The nature of test [15]: qHTS assay for small molecule antagonists of retinoid X receptor alpha signaling (AID 588546).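 Also: cells stimulated with 9-cis-retinoic acid as agonist; % is scaled to controls: 0 for no effect and ±100 for the full control effect.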 The note with it: HEK293T RXRa-UAS-bla, beta-lactamase ratio, antagonist mode; measured here: W530 green channel, cytotoxicity proxy. In a few lines:
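Beta-lactamase reporter inhibition, read as CCF4 fluorescence ratio (ex 405, em 460/530 nm) after 2 h at RT. HEK293T UAS-bla cells, 2500/well, were stimulated with 9-cis-RA at 500 or 100 nM final alongside test compound for 18 h at 37 C.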

Test [16] concerns the target Voltage-gated inwardly rectifying potassium channel KCNH2 (Homo sapiens) (UniProt Q12809). As to the kind of experiment: qHTS Assay for Small Molecule Inhibitors of the Human hERG Channel Activity (AID 588834).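 Also: top concentration of the series differs between compounds; % is scaled to controls: 0 for no effect and ±100 for the full control effect; lower thallium flux fluorescence means stronger hERG block; nearly all actives have a fitted effect of over 50% in size.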 The gist of the method:
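In hERG-transduced U2OS cells, dye-loaded for 1 hr at room temperature in dark, test compounds incubated 10 min at 37 °C before thallium stimulation. AC50 values derived by Hill modelling of concentration-response.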

The nature of test [17]: qHTS assay for small molecule disruptors of the mitochondrial membrane potential - 1 hr assay (AID 651754; calls by dose curve; also: % is scaled to controls: 0 for no effect and ±100 for the full control effect; nearly all actives have a fitted effect of over 35% in size). The gist of the method: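 Read-out: dye fluorescence at 490 nm ex/535 nm em (monomers) and 540 nm ex/590 nm em (aggregates) in HepG2 cells. Compound exposure 1 hr at 37C, followed by 30 min dye loading.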
Test [18] is described as follows: qHTS assay for cell viability of HEK293 cells (AID 743288). Also: % is scaled to controls: 0 for no effect and ±100 for the full control effect; nearly all actives have a fitted effect of over 50% in size. The note with it: ATP luminescence (CellTiter-Glo), 18 h, stronger effect = lower value. In a few lines:
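After 18 h compound exposure at 37 C, parental HEK293 cells (2,000/well) are lysed with CellTiter-Glo and luminescence is read following 30 min at room temperature.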

For test [19], the target named is Nuclear receptor subfamily 1 group I member 2 (Rattus norvegicus) (UniProt Q9R1A7). As to the kind of experiment: qHTS assay for small molecule activators of the rat pregnane X receptor (rPXR) signaling pathway (AID 651751; call rule not given here; also: 0% is about no effect). The note with it: rPXR reporter cells, luciferase (One-Glo), 24 h.
Chain of Nuclear receptor subfamily 1 group I member 2 (Rattus norvegicus) (Q9R1A7 whole entry, looked up): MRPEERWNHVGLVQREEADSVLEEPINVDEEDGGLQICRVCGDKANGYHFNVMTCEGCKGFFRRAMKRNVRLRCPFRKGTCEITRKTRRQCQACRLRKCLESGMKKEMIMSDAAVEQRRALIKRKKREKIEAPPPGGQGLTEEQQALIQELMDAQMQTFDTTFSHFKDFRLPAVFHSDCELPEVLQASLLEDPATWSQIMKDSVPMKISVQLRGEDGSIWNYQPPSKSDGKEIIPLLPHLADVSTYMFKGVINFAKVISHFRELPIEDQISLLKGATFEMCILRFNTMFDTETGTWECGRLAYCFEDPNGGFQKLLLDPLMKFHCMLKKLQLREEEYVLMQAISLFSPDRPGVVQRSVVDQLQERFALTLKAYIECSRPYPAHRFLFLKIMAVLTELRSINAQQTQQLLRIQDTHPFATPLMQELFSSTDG
The nature of test [20]: qHTS assay for small molecule activators of the human pregnane X receptor (PXR) signaling pathway (AID 720659; call rule not given here; also: 0% is about no effect).

Molecules are shown by their SMILES. “And” between values parts separate entries of the source, which are not always exact repeats. Equal entries are not always repeated. Inconclusive results are not listed. The source made the active and inactive calls. Unless noted, calls follow the shape of the dose curve; as a rule, active = well fitted curve in the direction sought with a large enough effect; inconclusive = small, poorly fitted or top-dose-only effect, or another doubt; inactive = no such curve, though single readings can be large; an effect the other way counts as inactive or inconclusive.

Chain of Voltage-gated inwardly rectifying potassium channel KCNH2 (Homo sapiens) (Q12809 whole entry, looked up): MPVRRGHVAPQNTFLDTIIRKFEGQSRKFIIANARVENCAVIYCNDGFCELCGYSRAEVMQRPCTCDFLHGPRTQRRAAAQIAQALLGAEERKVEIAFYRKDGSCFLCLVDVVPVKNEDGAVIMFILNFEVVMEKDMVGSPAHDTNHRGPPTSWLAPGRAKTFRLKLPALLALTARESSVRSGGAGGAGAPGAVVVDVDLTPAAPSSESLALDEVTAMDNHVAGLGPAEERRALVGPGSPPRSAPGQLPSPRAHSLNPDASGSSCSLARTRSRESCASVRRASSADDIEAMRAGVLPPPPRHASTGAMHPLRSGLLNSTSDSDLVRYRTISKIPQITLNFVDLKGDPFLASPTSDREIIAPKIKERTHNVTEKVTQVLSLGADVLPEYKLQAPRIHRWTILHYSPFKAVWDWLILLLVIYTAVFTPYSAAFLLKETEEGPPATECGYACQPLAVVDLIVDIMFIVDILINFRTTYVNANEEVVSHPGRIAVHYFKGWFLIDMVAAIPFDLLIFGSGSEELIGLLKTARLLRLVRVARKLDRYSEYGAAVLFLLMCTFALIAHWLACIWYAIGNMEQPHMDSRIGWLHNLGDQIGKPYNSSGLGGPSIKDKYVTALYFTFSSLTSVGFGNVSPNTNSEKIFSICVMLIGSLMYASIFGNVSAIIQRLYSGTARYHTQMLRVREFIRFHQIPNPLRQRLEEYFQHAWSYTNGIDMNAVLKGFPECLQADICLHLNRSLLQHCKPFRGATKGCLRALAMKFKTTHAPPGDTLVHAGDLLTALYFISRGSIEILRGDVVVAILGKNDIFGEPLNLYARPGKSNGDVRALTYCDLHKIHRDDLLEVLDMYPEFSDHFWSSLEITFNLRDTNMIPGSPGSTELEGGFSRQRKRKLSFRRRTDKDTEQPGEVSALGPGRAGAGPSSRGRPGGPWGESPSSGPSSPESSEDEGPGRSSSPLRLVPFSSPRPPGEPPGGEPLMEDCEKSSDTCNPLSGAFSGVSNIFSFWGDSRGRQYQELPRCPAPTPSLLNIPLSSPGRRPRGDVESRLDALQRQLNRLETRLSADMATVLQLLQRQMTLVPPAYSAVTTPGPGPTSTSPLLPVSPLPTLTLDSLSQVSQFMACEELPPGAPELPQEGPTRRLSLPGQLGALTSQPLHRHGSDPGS
Chain of Vitamin D3 receptor (Homo sapiens) (P11473 whole entry, looked up): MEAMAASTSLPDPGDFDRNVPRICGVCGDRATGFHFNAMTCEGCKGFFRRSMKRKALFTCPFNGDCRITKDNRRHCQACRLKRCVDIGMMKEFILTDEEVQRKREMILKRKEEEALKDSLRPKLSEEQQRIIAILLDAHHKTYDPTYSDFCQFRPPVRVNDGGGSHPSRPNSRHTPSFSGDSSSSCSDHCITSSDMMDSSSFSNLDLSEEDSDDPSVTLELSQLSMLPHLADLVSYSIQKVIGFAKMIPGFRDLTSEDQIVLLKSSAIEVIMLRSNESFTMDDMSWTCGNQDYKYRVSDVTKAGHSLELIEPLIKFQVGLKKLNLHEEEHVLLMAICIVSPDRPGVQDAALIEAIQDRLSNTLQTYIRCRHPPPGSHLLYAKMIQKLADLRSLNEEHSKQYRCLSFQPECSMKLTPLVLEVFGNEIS

Regarding `CN(C)C(=O)Nc1ccc(Cl)cc1`, the Potency result in test [1], in test [2], in [3], in test [5], in test [8] and in [10] was “inactive” throughout. The Potency entry in test [11], in [12], in test [13], in test [16] and in [17] was “inactive” throughout. In addition, the result in test [4], in test [6], in [7], in [9], in [14] and in test [20] was inactive. Besides, the max response is -7.13% and -6.88% in [15]; 10.7% (inactive) and -3.59% (inactive) in test [18]; 6.29% (inactive) and 10.4% (inactive) in test [19].
Take `ClC(Br)Br`: the Potency entry in [1], in test [2], in [3], in test [5], in test [8] and in [10] was “inactive” in each case. The Potency result in [11], in test [12], in test [13], in [16] and in [17] was “inactive” each time. In addition, the compound was called inactive in test [4], in [6], in test [7], in test [9] and in test [20]. The max response in test [15] is -8.78%; in test [19] it was 0.757% (inactive).
Take `c1ccoc1`: the Potency entry in test [1], in test [2], in [3], in [5], in test [8] and in [10] was “inactive” throughout. The Potency entry in [11], in [13], in test [16] and in [17] was “inactive” throughout. The compound was classed as inactive in test [4], in test [6], in test [7], in test [14] and in test [20]. In addition, the max response in [15] is 1%; in [18] it was 0.0286% (inactive); in test [19], 3.47% (inactive).
As for `Cc1coc2c1CCC(C)C2` (stereo not given), the Potency result in test [1], in test [2], in [3], in test [5], in test [8] and in [10] was “inactive” throughout. The Potency result in test [11], in test [12], in test [13], in [16] and in test [17] was “inactive” in each case. In addition, the outcome in test [4], in test [6], in test [7], in test [9] and in test [14] was inactive. Also, the max response in [15] is -8.18%; in test [18] it was 2.25% (inactive).
`CCCCOCC1CO1` (stereo not given): the Potency result in test [1], in test [2], in test [3], in [5], in test [8] and in test [10] was “inactive” throughout. The Potency result in test [13], in test [16] and in test [17] was “inactive” throughout. The compound was called inactive in [4], in test [6], in test [7], in test [9], in test [14] and in [20]. Further, the max response was 12.9% in test [15], -19.5% (inactive) in test [18] and 2.3% (inactive) in test [19].
Take `C=CC(=O)OCCN(C)C`: the Potency entry in [1], in test [2], in test [3], in test [5], in test [8] and in test [10] was “inactive” in each case. In addition, the Potency result in [11], in test [12], in [13], in test [16] and in test [17] was “inactive” each time. Besides, the compound was classed as inactive in test [4], in test [7], in test [9], in test [14] and in test [20]. The max response is -6.38% in [15], -6.86% (inactive) in [18] and 2.48% (inactive) in [19].
Consider `O=C(O)C(Cl)(Cl)Br`, for which the Potency result in [1], in test [2], in test [3], in [5], in [8] and in test [10] was “inactive” in each case. Besides, the Potency result in test [11], in test [12], in test [13], in test [16] and in test [17] was “inactive” in each case. Besides, the result in test [4], in [6], in test [7], in [9], in test [14] and in test [20] was inactive. Besides, the max response in [15] is 1.14%; in [19], 3.3% (inactive).
